GRIN3A LBD mod – binders of NR3A ligand-binding domain, primary screen, biophysical, differential scanning fluorimetry, uHTS. NR3A LBD differential scanning fluorimetry, Tm shift; 0% = protein alone, 100% = glycine-bound protein. Glutamate receptor ionotropic, NMDA 3A (GRIN3A) ligand-binding domain. Tm shift relative to glycine control, % at 25 µM. 340,000 compounds, 2.5% hits;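 active means melting temperature shift of at least 10% of the positive control shift, at one fixed dose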
TPT1 inh – Candida albicans TPT1 enzyme inhibitors, primary screen, biochemical, fluorescence polarization; recombinant caTPT1, FP RNA substrate dephosphorylation; inhibition, % at 5 µM; 300,000 compounds, 0.81% hits; AID 1962, 2009;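 active means inhibition above the mean of all tested compounds plus 3 SD, set per screening campaign, cut at about 24% in these data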;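 further: plate controls were DMSO alone for no effect and ferristatin control at 100 nM for full effect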
EBNA-1 inh – EBNA-1 DNA-binding inhibitors, primary screen, biochemical, fluorescence polarization; 300,000 compounds, 0.34% hits; AID 1950, 2009; inhibition, % at 14.8 µM; in the data active means inhibition above about 28%
ZTA counter – ZTA (EBV) inhibition in EBNA-1 counter-screen; P03206; ZTA-DNA binding, fluorescence polarization; inhibition, % at 11 µM; 320,000 compounds, 0.15% hits; AID 2234; in the data active means inhibition above about 33%
Rpn11 inh – Rpn11 (PSMD14) deubiquitinase inhibitors, primary screen, biochemical, fluorescence polarization, uHTS; inhibition, % at 20 µM; human 26S proteasome, Ub4-pepOG fluorescence polarization; 20S core pre-blocked with epoxomicin; AID 588493, 2011; 26S proteasome non-ATPase regulatory subunit 14 (Homo sapiens), O00487; 360,000 compounds, 0.59% hits;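 active means inhibition at 20 µM, scaled to each plate's controls, above about 33%, limit read from the data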
Target sequence (O00487 whole entry, looked up): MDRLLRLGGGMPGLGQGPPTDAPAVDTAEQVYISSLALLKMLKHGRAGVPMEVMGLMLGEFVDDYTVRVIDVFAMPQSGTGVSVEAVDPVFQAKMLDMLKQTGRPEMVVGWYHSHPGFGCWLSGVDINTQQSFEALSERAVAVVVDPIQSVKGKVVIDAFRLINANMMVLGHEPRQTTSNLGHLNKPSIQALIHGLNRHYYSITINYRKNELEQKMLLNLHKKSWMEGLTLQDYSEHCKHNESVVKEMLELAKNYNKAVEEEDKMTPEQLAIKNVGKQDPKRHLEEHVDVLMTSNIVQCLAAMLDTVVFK
dFosB activator – activators of delta FosB homodimer, primary screen, biochemical, fluorescence polarization, TAMRA-CDK5 oligo, single point; Protein FosB (Mus musculus), P13346; purified delta FosB; percent of positive-control signal above neutral wells; activation, % at 25 µM; 340,000 compounds, 0.99% hits; AID 493131, 2011;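 active means mean activation above about 17%, with every replicate also reaching it, limit read from the data, passing the limit was not always enough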
Target sequence (P13346 whole entry, looked up): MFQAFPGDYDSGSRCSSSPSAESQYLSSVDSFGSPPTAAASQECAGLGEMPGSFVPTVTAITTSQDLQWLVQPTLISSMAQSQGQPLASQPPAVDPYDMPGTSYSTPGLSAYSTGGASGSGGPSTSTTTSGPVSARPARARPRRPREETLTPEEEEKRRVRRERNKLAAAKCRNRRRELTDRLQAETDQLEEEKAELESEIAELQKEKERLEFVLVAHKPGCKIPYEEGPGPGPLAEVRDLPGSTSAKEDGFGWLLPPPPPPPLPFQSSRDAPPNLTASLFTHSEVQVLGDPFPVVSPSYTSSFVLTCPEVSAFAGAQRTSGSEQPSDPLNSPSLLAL
EBNA-1 confirm – EBNA-1 DNA-binding inhibitors, retest, confirmation, biochemical, fluorescence polarization, triplicate; shares compounds with EBNA-1 inh; Recombinant EBNA-1 DBD, Cy5-DNA fluorescence polarization; 830 compounds, 35% hits; inhibition, % at 14.8 µM;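 active means mean inhibition across replicates above a set limit taken from the earlier primary screen, cut at about 28% in these data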;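 further: plate controls were EBNA-1 protein with DMSO for no effect and wells lacking EBNA-1 for full effect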
ZTA counter trip – EBV Zta DNA binding inhibitors, counter-screen for EBNA-1 inhibitor project, biochemical, fluorescence polarization, triplicate; shares compounds with EBNA-1 inh; Zta-ZRE DNA binding, Cy5 fluorescence polarization; inhibition, % at 11.1 µM; 830 tested, under 10 active;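 active means mean inhibition over triplicates above a set limit taken from the primary EBNA-1 screen, cut at about 37% in these data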;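 further: purified full length Zta protein with Cy5 labeled ZRE DNA probe; 0% = Zta with DMSO and 100% = wells lacking Zta protein; inhibitors lower polarization by freeing the labeled DNA probe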
An asterisk follows results filed as active. The list is not random: actives were taken first. Their share in the collection is about 4.5%.

CC(NS(=O)(=O)c1ccc2c(c1)c(=O)n(C)c(=O)n2C)C(=O)NC1CCCCC1 (stereo not given) was read as GRIN3A LBD mod -2.2, TPT1 inh -0.3, EBNA-1 inh -1.4, ZTA counter -4.0, Rpn11 inh -5.6 and dFosB activator -3.2.
COc1ccc(Cc2nnc(NC(=O)Nc3ccccc3)s2)cc1OC was read as GRIN3A LBD mod -3.1, TPT1 inh 0.6, EBNA-1 inh 60.4*, ZTA counter -2.8, Rpn11 inh -0.2, dFosB activator -14.7, EBNA-1 confirm 26.3 and ZTA counter trip 3.4.
For Cc1ccc(NC(=O)C2CC(=O)N/C(=N/N=C/c3ccco3)S2)cc1C (stereo not given) the results were GRIN3A LBD mod -0.4, TPT1 inh -1.9, EBNA-1 inh 30.4*, ZTA counter -11.9, Rpn11 inh 3.3, dFosB activator inconclusive, EBNA-1 confirm 3.9 and ZTA counter trip -9.8.
For Cc1ccc(-c2nn3c(C)nnc3s2)cc1NC(=O)c1ccc(-c2ccc(Cl)cc2Cl)o1 the results were GRIN3A LBD mod 1.5, TPT1 inh 8.9, EBNA-1 inh 37.4*, ZTA counter 13.3, Rpn11 inh active, dFosB activator -24.7, EBNA-1 confirm 1.8 and ZTA counter trip -11.2.
Cc1ccc(NC(=S)NC(=O)CC2CC(C)(C)OC2=O)cc1 (stereo not given) was read as GRIN3A LBD mod -0.7, TPT1 inh -5.6, EBNA-1 inh -4.1, ZTA counter 4.2, Rpn11 inh -5.4 and dFosB activator -6.8.
For CN(C)CCCN(C(=O)c1cc(Cl)sc1Cl)c1nc2cc3c(cc2s1)OCO3 the results were GRIN3A LBD mod -1.2, TPT1 inh -3.0, EBNA-1 inh -6.8, ZTA counter -27.9, Rpn11 inh -0.8 and dFosB activator 12.4.
Cc1ccc(NC(=S)N/N=C/c2c(C)nn(-c3ccccc3)c2N2CCCC2)cc1 was read as GRIN3A LBD mod -1.1, TPT1 inh 1.6, EBNA-1 inh 38.6*, ZTA counter -0.3, Rpn11 inh -0.4, dFosB activator -7.9, EBNA-1 confirm -2.9 and ZTA counter trip -7.0.
`CCCn1c(N)c(N(CCOC)C(=O)c2cc3c(s2)CCCCC3)c(=O)[nH]c1=O` gave GRIN3A LBD mod 0.3, TPT1 inh -1.1, EBNA-1 inh -2.2, ZTA counter 0.5, Rpn11 inh -1.7 and dFosB activator -1.2.
For CCOc1ccc(N=C2NC(=O)C(CC(=O)Nc3ccc(OC)cc3)S2)cc1 (stereo not given) the results were GRIN3A LBD mod -1.4, TPT1 inh -1.5, EBNA-1 inh 33.3*, ZTA counter -0.1, Rpn11 inh -4.6, dFosB activator -0.5, EBNA-1 confirm 28.9* and ZTA counter trip 0.2.
`COc1cccc(N2CCN(S(=O)(=O)c3cc4c(cc3Cl)NC(=O)CO4)CC2)c1` gave GRIN3A LBD mod -0.3, TPT1 inh -2.1, EBNA-1 inh 31.9*, ZTA counter 12.4, Rpn11 inh 1.0, dFosB activator -3.8, EBNA-1 confirm 20.9 and ZTA counter trip 3.1.
For COc1cccc(CN2CCN(c3nc4nonc4nc3N3CCCCC3)CC2=O)c1 the results were GRIN3A LBD mod -1.7, TPT1 inh 0.3, EBNA-1 inh -0.6, ZTA counter 0.0, Rpn11 inh -5.2 and dFosB activator -3.4.
O=C1[C@H]2[C@@H](c3ccc(F)cc3)N3C(=O)N(c4cccc(F)c4)C(=O)[C@@]3(Cc3ccc(Cl)cc3)[C@H]2C(=O)N1C1CCCCC1 was read as GRIN3A LBD mod 9.6, TPT1 inh 6.0, EBNA-1 inh -9.9, ZTA counter -7.9, Rpn11 inh -0.8 and dFosB activator -10.6.
Screening O=C(COC(=O)c1cc([N+](=O)[O-])ccc1N1CCOCC1)NCc1ccc(Cl)cc1Cl returned GRIN3A LBD mod -4.6, TPT1 inh -0.3, EBNA-1 inh 7.1, ZTA counter -9.9, Rpn11 inh 5.3 and dFosB activator -5.7.
COc1ccccc1/C=C1\SC(=S)N(NS(=O)(=O)c2ccc(C)cc2)C1=O was read as GRIN3A LBD mod -1.2, TPT1 inh 1.7, EBNA-1 inh 30.7*, ZTA counter -2.2, Rpn11 inh 3.9, dFosB activator -1.6, EBNA-1 confirm -0.7 and ZTA counter trip 12.3.
Screening O=C(NC1CCN(S(=O)(=O)c2ccc(F)cc2)CC1)c1cccnc1 returned GRIN3A LBD mod -0.9, TPT1 inh -2.7, EBNA-1 inh -2.5, ZTA counter -1.0, Rpn11 inh -1.6 and dFosB activator -2.1.
`CCn1c(Cc2ccccc2)nnc1SCC(=O)Nc1ccc2c(c1)OCCO2` gave GRIN3A LBD mod 1.7, TPT1 inh 0.7, EBNA-1 inh 28.9*, ZTA counter -0.5, Rpn11 inh 0.3, dFosB activator -0.5, EBNA-1 confirm -0.5 and ZTA counter trip 4.2.
CCOc1ccc(S(=O)(=O)Nc2nc3ccccc3nc2N2CCN(C)CC2)cc1 was read as GRIN3A LBD mod -1.5, TPT1 inh -2.2, EBNA-1 inh -13.6, ZTA counter 14.3, Rpn11 inh 4.9 and dFosB activator -9.8.
For CCN(CC)S(=O)(=O)c1ccc2c(c1)c(=O)c(C(=O)NCCCN(C)c1ccccc1)cn2C the results were GRIN3A LBD mod -7.8, TPT1 inh 0.0, EBNA-1 inh -2.5, ZTA counter -6.0, Rpn11 inh 10.2 and dFosB activator -8.6.
`Cc1ccc(N2CCN(C3=NC(=O)/C(=C\c4cn[nH]c4-c4ccccc4)S3)CC2)cc1` gave GRIN3A LBD mod -1.5, TPT1 inh 0.7, EBNA-1 inh 93.1*, ZTA counter -5.6, Rpn11 inh 4.1, dFosB activator -3.8, EBNA-1 confirm 42.7* and ZTA counter trip -3.4.
For COC(=O)CNC(=O)CNC(=O)c1nn(-c2ccc(OC)c(OC)c2)c(=O)c2ccccc12 the results were GRIN3A LBD mod 3.5, TPT1 inh 0.7, EBNA-1 inh -17.2, ZTA counter -9.6, Rpn11 inh -1.8 and dFosB activator -9.3.
Cc1cccc(C)c1N1CCN(c2ccc3nnc(C(F)(F)F)n3n2)CC1 was read as GRIN3A LBD mod 1.7, TPT1 inh 2.5, EBNA-1 inh -8.6, ZTA counter 5.8, Rpn11 inh -3.7 and dFosB activator -10.6.
Screening O=C1OC(Sc2ccccc2)(c2ccccc2)c2ccccc21 (stereo not given) returned GRIN3A LBD mod 0.4, Rpn11 inh 6.0 and dFosB activator -3.1.
CC(=O)c1cccc(NC(=S)N2CCN(CCN3C(=O)c4cccc5cccc(c45)C3=O)CC2)c1 was read as GRIN3A LBD mod -1.5, TPT1 inh -2.8, EBNA-1 inh 33.9*, ZTA counter -3.4, Rpn11 inh 1.8, dFosB activator -8.5, EBNA-1 confirm 19.1 and ZTA counter trip -15.3.
